{"source": "the supplement of paper PMC10503962", "data": [{"test_system": "Trichuris muris adult worms", "assay": "mean motility score (Paragon pixel variance) of adult worms (arbitrary units); higher = more motile worms, i.e. less anthelmintic effect; extreme values may be limits of the assay", "settings": "100 µM; 24 h", "description": "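Primary ex vivo screen of 409 approved drugs against adult Trichuris muris worms: one worm per well in RPMI-1640 with penicillin/streptomycin, 100 µM drug in 1% DMSO, 37 °C, 5% CO2 for 24 h. Motility was recorded with INVAPP (200-frame movies) and scored with the Paragon pixel-variance algorithm. Values are means of triplicate wells run on three occasions; levamisole was the positive control and DMSO the negative control.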", "values": [{"molecule": "COc1ccc(C(CN(C)C)C2(O)CCCCC2)cc1.Cl", "note": "(centres undefined) [venlafaxine hydrochloride]", "mean motility score": 1570}, {"molecule": "CN(C)C(=O)Oc1cccc([N+](C)(C)C)c1.COS(=O)(=O)[O-]", "note": "[neostigmine methylsulfate]", "mean motility score": 1600}, {"molecule": "Cl.O=C(CCCN1CCC(n2c(=O)[nH]c3ccccc32)CC1)c1ccc(F)cc1", "note": "[benperidol hydrochloride]", "mean motility score": 3960}, {"molecule": "CCOP(=O)(OCC)Oc1ccc([N+](=O)[O-])cc1", "note": "[paraoxon]", "mean motility score": 0}, {"molecule": "CN(C)C(=O)Oc1cc(OC(=O)N(C)C)cc(C(O)CNC(C)(C)C)c1.Cl", "note": "(centres undefined) [bambuterol hydrochloride]", "mean motility score": 1410}, {"molecule": "C[C@H](N)[C@H](O)c1ccc(O)c(O)c1", "note": "[levonordefrin]", "mean motility score": 2110}, {"molecule": "CN(C)C(=O)Oc1ccc[n+](C)c1.[I-]", "note": "[pyridostigmine iodide]", "mean motility score": 2610}, {"molecule": "C#CCN(C)[C@H](C)Cc1ccccc1.Cl", "note": "[selegiline hydrochloride]", "mean motility score": 2950}, {"molecule": "C[N+](C)(C)CCCCCCCCCC[N+](C)(C)C.[Br-].[Br-]", "note": "[decamethonium bromide]", "mean motility score": 2280}, {"molecule": "CC(C)N(CCC(C(N)=O)(c1ccccc1)c1ccccn1)C(C)C", "note": "(centres undefined) [disopyramide]", "mean motility score": 1630}, {"molecule": "COc1cc2c(c(OC)c1OC)-c1ccc(OC)c(=O)cc1[C@@H](NC(C)=O)CC2", "note": "[colchicine]", "mean motility score": 1420}, {"molecule": "O=C1CC[C@@]2(O)[C@H]3Cc4ccc(O)c5c4[C@@]2(CCN3CC2CC2)[C@H]1O5", "note": "[naltrexone]", "mean motility score": 3530}, {"molecule": "CN1C[C@H](C(=O)N[C@]2(C)O[C@@]3(O)[C@@H]4CCCN4C(=O)[C@H](Cc4ccccc4)N3C2=O)CC2c3cccc4[nH]cc(c34)C[C@H]21.CS(=O)(=O)O", "note": "(some centres undefined) [dihydroergotamine methanesulfonate]", "mean motility score": 1730}, {"molecule": "[O-][n+]1ccccc1S", "note": "[pyrithione]", "mean motility score": 3120}, {"molecule": "CNC(=O)Oc1ccc2c(c1)[C@]1(C)CCN(C)[C@@H]1N2C", "note": "[physostigmine]", "mean motility score": 3170}, {"molecule": "COc1ccc(CCN2CCC(Nc3nc4ccccc4n3Cc3ccc(F)cc3)CC2)cc1", "note": "[astemizole]", "mean motility score": 0}, {"molecule": "CC[C@@H](CO)NC(=O)[C@@H]1C=C2c3cccc4[nH]cc(c34)C[C@H]2N(C)C1.O=C(O)/C=C\\C(=O)O", "note": "[methylergonovine maleate]", "mean motility score": 2650}, {"molecule": "N[C@@H](Cc1cc(Br)c(O)c(Br)c1)C(=O)O", "note": "[3,5 dibromotyrosine]", "mean motility score": 3040}, {"molecule": "COc1cc([C@@H]2c3cc4c(cc3[C@H](O)[C@H]3COC(=O)[C@H]23)OCO4)cc(OC)c1OC", "note": "[podofilox]", "mean motility score": 3650}, {"molecule": "C#C[C@]1(O)CC[C@H]2[C@@H]3CCC4=CC(=O)CC[C@]4(C)[C@H]3CC[C@@]21C", "note": "[ethisterone]", "mean motility score": 1590}, {"molecule": "CC(C)C[C@H]1C(=O)N2CCC[C@H]2[C@]2(O)O[C@](NC(=O)C3C=C4c5cccc6[nH]c(Br)c(c56)C[C@H]4N(C)C3)(C(C)C)C(=O)N12.CS(=O)(=O)O", "note": "(some centres undefined) [bromocriptine methanesulfonate]", "mean motility score": 2300}, {"molecule": "CC[C@H]1[C@H]2CC3[C@@H]4N(C)c5ccccc5[C@]45C[C@H]([C@@H]2C5O)N3[C@@H]1O", "note": "(some centres undefined) [ajmaline]", "mean motility score": 1790}, {"molecule": "C=CCN1CC[C@]23c4c5ccc(O)c4O[C@H]2C(=O)CC[C@@]3(O)[C@H]1C5.Cl", "note": "[naloxone hydrochloride]", "mean motility score": 3870}, {"molecule": "CCCN1C[C@H](CSC)C[C@@H]2c3cccc4[nH]cc(c34)C[C@H]21.CS(=O)(=O)O", "note": "[pergolide mesylate]", "mean motility score": 3150}]}]}
